{
  "source": "the supplement of paper PMC10127200",
  "note": "Structures can show the parent of a compound that is named as a salt.",
  "data": [
    {"tested_on": "FB", "test": "Euclidean distance of Cell Painting phenotypic profile (signed KS, 77 features) to DMSO centroid (dimensionless distance); 5 or 10 uM (library dependent); higher = stronger phenotypic change vs DMSO (phenoactivity)", "details": "48 h", "outline": "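Five cancer lines, together with a healthy fibroblast line, received library compounds for 48 h at a library-dependent 10 or 5 uM and 0.1% DMSO final. Harmony then derived 77 features from confocal 20X images (9 fields/well) of the stained cells, scoring each as a signed Kolmogorov-Smirnov statistic against same-plate vehicle wells. After plate-position correction, correlation weighting and replicate averaging at the top dose, phenoactivity was taken as each profile's Euclidean distance to the median vehicle profile.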", "values": [
      {"molecule": "O=C(O)c1ccccc1O", "note": "[Salicylic acid]", "Euclidean distance": 0.648},
      {"molecule": "CN1CCCN=C1/C=C/c1cccs1", "note": "[Pyrantel Pamoate]", "Euclidean distance": 1.28},
      {"molecule": "CN[C@@H]1[C@@H](O[C@H]2O[C@H](CO)[C@@H](N)[C@H](O)[C@H]2O)OC2C[C@@H](N)[C@@H](O[C@H]3[C@H](O)[C@@H](O)[C@H](N)C[C@@H]3N)OC2[C@@H]1O", "note": "(stereo not given in full) [Apramycin Sulfate]", "Euclidean distance": 1.27},
      {"molecule": "CCOC(=O)c1ccc(O)cc1", "note": "[Ethylparaben]", "Euclidean distance": 0.865},
      {"molecule": "CC(C)(C)c1[nH]cnc1/C=c1\\[nH]c(=O)/c(=C/c2ccccc2)[nH]c1=O", "note": "[Plinabulin (NPI-2358)]", "Euclidean distance": 2.89},
      {"molecule": "C[C@H](NC(=O)CCC(F)(F)F)C(=O)N[C@@H]1C(=O)N(CCO)c2ncccc2-c2ccccc21", "Euclidean distance": 0.741},
      {"molecule": "CC1=C(/C=C/C(C)=C/C=C/C(C)=C/C(=O)Nc2ccc(O)cc2)C(C)(C)CCC1", "note": "[Fenretinide]", "Euclidean distance": 2.58},
      {"molecule": "Cn1cnc2c(F)c(Nc3ccc(Br)cc3F)c(C(=O)NOCCO)cc21", "Euclidean distance": 3.82},
      {"molecule": "OC(CCN1CCCC1)(c1ccccc1)C1CCCCC1", "note": "(stereo not given) [Procyclidine HCl]", "Euclidean distance": 1.87},
      {"molecule": "CCN(C(=O)c1c(O)c2c(Cl)cccc2n(C)c1=O)c1ccccc1", "note": "[Laquinimod]", "Euclidean distance": 0.902},
      {"molecule": "COc1ccc(CN2CCN(C(c3ccc(F)cc3)c3ccc(F)cc3)CC2)c(OC)c1OC", "note": "[Lomerizine 2HCl]", "Euclidean distance": 1.08},
      {"molecule": "O=c1cc(CO)occ1O", "note": "[Kojic acid]", "Euclidean distance": 0.833},
      {"molecule": "CC[C@@H](C)Nc1cc(C(=O)N[C@H]2C[C@H]3CC[C@@H](C2)N3c2ccc(C(=O)C3CC3)cn2)c(C)cc1C(N)=O", "Euclidean distance": 3.15},
      {"molecule": "CCC(C)n1ncn(-c2ccc(N3CCN(c4ccc(OCC5COC(Cn6cncn6)(c6ccc(Cl)cc6Cl)O5)cc4)CC3)cc2)c1=O", "note": "(stereo not given) [Itraconazole]", "Euclidean distance": 1.53},
      {"molecule": "CC(O)Cn1cnc2c1c(=O)n(C)c(=O)n2C", "note": "(stereo not given) [Proxyphylline]", "Euclidean distance": 0.934},
      {"molecule": "C=C1CC[C@H](O)C/C1=C/C=C1\\CCC[C@]2(C)[C@@H]([C@H](C)CCCC(C)(C)O)CC[C@@H]12", "note": "[Calcifediol]", "Euclidean distance": 1.4},
      {"molecule": "CC(C)C[C@H](NC(=O)CNC(=O)[C@H](Cc1ccc(O)cc1)NC(=O)[C@H](CO)NC(=O)[C@H](Cc1c[nH]c2ccccc12)NC(=O)[C@H](Cc1cnc[nH]1)NC(=O)[C@@H]1CCC(=O)N1)C(=O)N[C@@H](CCCNC(=N)N)C(=O)N1CCC[C@H]1C(=O)NCC(N)=O", "note": "[Gonadorelin Acetate]", "Euclidean distance": 1.19},
      {"molecule": "COc1ccccc1N1CCN(CC(O)COc2cccc3ccccc23)CC1", "note": "(stereo not given) [Naftopidil]", "Euclidean distance": 1.01},
      {"molecule": "C=C1C(=O)O[C@H]2[C@H]1CC/C(C)=C/CC[C@@]1(C)O[C@@H]21", "note": "[(-)-Parthenolide]", "Euclidean distance": 2.7},
      {"molecule": "OCCN1C[C@H](O)[C@@H](O)[C@H](O)[C@H]1CO", "note": "[Miglitol]", "Euclidean distance": 0.979},
      {"molecule": "COc1ccc2cc([C@H](C)C(=O)O)ccc2c1", "note": "[Naproxen Sodium]", "Euclidean distance": 0.856},
      {"molecule": "CCCCCCOC(=O)NC(=N)c1ccc(NCc2nc3cc(C(=O)N(CCC(=O)OCC)c4ccccn4)ccc3n2C)cc1", "note": "[Dabigatran Etexilate]", "Euclidean distance": 1.58},
      {"molecule": "CN1CCC(=C2c3ccccc3CCc3cccnc32)CC1", "note": "[Azatadine dimaleate]", "Euclidean distance": 1.05},
      {"molecule": "COc1cc(Nc2ncc(F)c(Nc3ccc4c(n3)N(COP(=O)(O)O)C(=O)C(C)(C)O4)n2)cc(OC)c1OC", "note": "[R788 (Fostamatinib) Disodium]", "Euclidean distance": 3.19},
      {"molecule": "CO[C@H]1C[C@@H]2CC[C@@H](C)[C@@](O)(O2)C(=O)C(=O)N2CCCC[C@H]2C(=O)O[C@H]([C@H](C)C[C@@H]2CC[C@H](n3cnnn3)[C@H](OC)C2)CC(=O)[C@H](C)/C=C(\\C)[C@@H](O)[C@@H](OC)C(=O)[C@H](C)C[C@H](C)/C=C/C=C/C=C/1C", "note": "[Zotarolimus(ABT-578)]", "Euclidean distance": 2.7},
      {"molecule": "CO[C@@H](C(=O)N1Cc2[nH]nc(NC(=O)c3ccc(N4CCN(C)CC4)cc3)c2C1)c1ccccc1", "Euclidean distance": 1.66},
      {"molecule": "CCCCS(=O)(=O)N[C@@H](Cc1ccc(OCCCCC2CCNCC2)cc1)C(=O)O", "note": "[Tirofiban Hydrochloride]", "Euclidean distance": 1.22},
      {"molecule": "CCOC(=O)c1ccc(N)cc1", "note": "[Benzocaine hydrochloride]", "Euclidean distance": 0.896},
      {"molecule": "CSc1nc2cc(Cl)c(Oc3cccc(Cl)c3Cl)cc2[nH]1", "note": "[Triclabendazole]", "Euclidean distance": 1.07},
      {"molecule": "CN[C@@H]1[C@H](O)[C@H](NC)[C@H]2O[C@@]3(O)C(=O)C[C@@H](C)O[C@H]3O[C@@H]2[C@H]1O", "note": "[Spectinomycin 2HCl]", "Euclidean distance": 1.48}
    ]}
  ]
}
